Most compounds without a hit are left out; they make up all but 4.3% or so of the library.
D3 antag = blocks the human D3 dopamine receptor | actives 2.5% (n = 360,000) | P35462 | D3R cells, DiscoveRx beta-arrestin luminescence, antagonist mode; active compounds read low | max response, negative = inhibition, % | AID 652054; in the data active = max response below about -50%; inconclusive = no clear call, values can overlap the other calls; note: % is set by controls: 0 for no effect and ±100 for the full control effect
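Cells expressing the human receptor were seeded at 1500 cells/well, incubated overnight at 37 degrees C in 5% CO2, then exposed to library compounds with dopamine controls for 90 minutes at 37 degrees C before luminescent detection.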
D3 ag = activates the human D3 dopamine receptor | P35462 | D3R DiscoveRx beta-arrestin cells, luminescence, 90 min | max activation, % | actives 0.58% (n = 410,000) | AID 652048; in the data active = max activation above about 30%; note: 0% is about no effect
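Agonist-mode cell screen: cells plated at 1500/well and incubated overnight at 37 °C, then exposed to library compounds for 90 min at 37 °C. Detection reagent was added for 30–60 min at room temperature, and luminescence was read.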
GLP-1R agonist = agonists of human GLP-1 receptor. AID 624172. actives 0.007% (n = 380,000). Potency, µM (series often up to 45.6 µM), inactives show at the highest dose activation, actives largely listed as activators. P43220. HEK293 GLP-1R CRE-luciferase, luminescence, 4-6 h; cells express a hypersensitive GLP-1R form; note: potency is the fitted concentration of half-maximal effect; % of control where 0% means no effect
Target sequence (P43220 whole entry, looked up): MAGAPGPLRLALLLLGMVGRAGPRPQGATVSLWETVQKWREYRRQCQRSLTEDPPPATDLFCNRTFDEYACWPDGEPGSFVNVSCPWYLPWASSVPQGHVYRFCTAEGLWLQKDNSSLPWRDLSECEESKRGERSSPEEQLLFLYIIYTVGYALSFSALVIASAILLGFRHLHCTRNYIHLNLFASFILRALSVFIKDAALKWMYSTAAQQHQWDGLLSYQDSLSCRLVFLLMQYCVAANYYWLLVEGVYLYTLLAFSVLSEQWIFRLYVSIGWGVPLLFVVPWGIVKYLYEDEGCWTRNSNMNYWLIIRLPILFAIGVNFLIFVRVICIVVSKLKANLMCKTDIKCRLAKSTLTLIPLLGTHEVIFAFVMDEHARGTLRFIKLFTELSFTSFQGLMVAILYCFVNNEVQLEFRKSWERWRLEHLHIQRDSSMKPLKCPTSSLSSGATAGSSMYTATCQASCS
GLP-1R inv ag = inverse agonists of human GLP-1 receptor; P43220; HEK293 GLP-1R CRE-luciferase, luminescence, 24 h; GLP-1R form is constitutively active; Potency, µM (series often up to 38.3 µM), without a hit: top-dose activity change, negative = inhibition, usual class: inhibitors; actives 1.6% (n = 410,000); note: potency is the fitted concentration of half-maximal effect; % is set by controls: 0 for no effect and ±100 for the full control effect; nearly all actives have a fitted effect of over 55% in size
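Stable HEK293 clone (constitutively active GLP-1R + cAMP-response luciferase); 200 cells/uL plated, 12 h pre-culture, compound 24 hr, 37 deg C/5% CO2; detection reagent 12 min RT; luminescence.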
Active calls of the source: *. Unless noted, calls come from the whole dose curve; as a rule, active = well fitted curve in the direction sought with a large enough effect; inconclusive = small, poorly fitted or top-dose-only effect, or another doubt; inactive = no such curve, though single readings can be large; an effect the other way counts as inactive or inconclusive.

CCOc1ccc2nc(NC(=S)N(C)C)sc2c1 was read as D3 antag 14.5, D3 ag 5.1, GLP-1R agonist -10.2% and GLP-1R inv ag inconclusive.
Screening CC(C)(C)c1ccc(OCCOc2ccc(C(C)(C)C)cc2NC=O)c(NC=O)c1 returned D3 antag 29.8, D3 ag 5.1, GLP-1R agonist 5.0% and GLP-1R inv ag 4.47µM*.
For CCC(C)Sc1cccc(-c2nc3ccc(C)cn3c2NCc2ccccc2)c1 (centres undefined) the results were D3 antag 43.5, D3 ag 17.0, GLP-1R agonist -0.4% and GLP-1R inv ag inconclusive.
For COc1ccc(NC(=O)NNC(=O)CCc2ccc(O)c(O)c2)cc1OC the results were D3 antag -3.0, D3 ag 51.1*, GLP-1R agonist 0.2% and GLP-1R inv ag 9.3%.
Screening COc1ccc(CNS(=O)(=O)c2cc(Br)cc3c2N(C(C)=O)C(C)C3)cc1 (centres undefined) returned D3 antag -89.0*, D3 ag 0.0, GLP-1R agonist 5.4% and GLP-1R inv ag 11.7%.
`CNC(=O)/C=C1\NC(C)(C)Cc2c1ccc1ccccc21` gave D3 antag 24.7, D3 ag 2.3, GLP-1R agonist 15.7% and GLP-1R inv ag inconclusive.
Screening CCc1cc2cccc(C)c2nc1SCC(=O)N1CCN(C(=O)c2ccco2)CC1 returned D3 antag 70.3, D3 ag 40.6*, GLP-1R agonist -9.5% and GLP-1R inv ag -12.4%.
`CCCNC(=O)c1ccc(CN2CCc3ccccc3C2)cc1` gave D3 antag -15.2, D3 ag -29.8, GLP-1R agonist 9.5% and GLP-1R inv ag -40.1%.
For COc1ccc(Cn2c(C(=O)O)c(CNC3CCC(C)CC3)c3ccc(C)cc32)cc1 (centres undefined) the results were D3 ag 1.1 and GLP-1R inv ag -5.0%.
CCc1cccc(N2C(=O)N(Cc3c(F)cccc3Cl)c3ccccc3S2(=O)=O)c1 was read as D3 ag 3.6, GLP-1R agonist -0.9% and GLP-1R inv ag 14.4%.
Cc1cccc(NC2=C/C(=N/S(=O)(=O)c3cccs3)c3ccccc3C2=O)c1 was read as D3 antag -92.6*, D3 ag -14.5, GLP-1R agonist -15.3% and GLP-1R inv ag -0.4%.
`O.O.O.O.O.O.O.O=S(=O)([O-])[O-].[Co+2]` gave D3 ag -13.1 and GLP-1R agonist 4.9%.
`COc1cc(NC(=O)CCN2CCN(Cc3ccccc3)CC2)cc(OC)c1` gave D3 antag -54.4*, D3 ag -2.1, GLP-1R agonist 0.2% and GLP-1R inv ag -6.7%.
`CN1CCC(=C2c3ccccc3CC(=O)c3sccc32)CC1` gave D3 antag -97.9*, D3 ag -21.1, GLP-1R agonist -4.2% and GLP-1R inv ag inconclusive.
`O=C(Nc1ccccc1)C1CC2CCC1C2` (centres undefined) gave D3 antag -11.2, D3 ag 2.4, GLP-1R agonist -15.8% and GLP-1R inv ag -3.9%.
`COc1ccc(CN2CCC(CO)(Cc3ccccc3C(F)(F)F)CC2)c(F)c1` gave D3 antag inconclusive, D3 ag -15.6, GLP-1R agonist -2.2% and GLP-1R inv ag 8.91µM*.
Screening Cc1ccc(-c2cc(C(F)F)n3ncc(C(=O)N4CCN(c5ccccn5)CC4)c3n2)cc1 returned D3 antag 4.5, D3 ag -0.5, GLP-1R agonist 0.5% and GLP-1R inv ag 6.31µM*.
Screening OC1(c2ccc(F)cc2)CCN(Cc2cccnc2)CC1 returned D3 antag -60.9*, D3 ag -4.8, GLP-1R agonist -1.8% and GLP-1R inv ag 1.3%.
For O=C(NCc1cccnc1)c1ccc(CN2CCc3ccccc3C2)cc1 the results were D3 antag -75.4*, D3 ag 0.0, GLP-1R agonist -8.8% and GLP-1R inv ag inconclusive.
For COc1ccc(-n2c(-c3ccccc3F)nc3c(cnn3-c3ccc(C)cc3)c2=O)cc1 the results were D3 ag -10.1 and GLP-1R inv ag 7.08µM*.
For CC1=C(C(=O)Nc2ccc(C)cc2Cl)C2(CCCCC2)OC1=O the results were D3 ag -3.6 and GLP-1R inv ag -19.8%.
c1ccc(Oc2cccc(OCCCCN3CCCC3)c2)cc1 was read as D3 antag -17.7, D3 ag -15.1, GLP-1R agonist -4.0% and GLP-1R inv ag inconclusive.
Cc1ccccc1C(=O)N1CCC(C(=O)Nc2nccs2)CC1 was read as D3 antag 5.0, D3 ag 2.1, GLP-1R agonist 3.2% and GLP-1R inv ag -10.0%.
O=C(NCc1cccs1)c1ccc2c(c1)N(Cc1cccc(F)c1)C(=O)c1ccccc1S2 was read as D3 ag -8.8 and GLP-1R inv ag inconclusive.
O=C(Cn1cccc1C(=O)c1ccccc1)NCCCN1CCc2ccccc2C1 was read as D3 antag inconclusive, D3 ag -21.8, GLP-1R agonist -3.8% and GLP-1R inv ag -21.4%.
`O=C(NC(=S)Nc1cccc(F)c1)c1cccc([N+](=O)[O-])c1` gave D3 antag -51.4*, D3 ag -9.2, GLP-1R agonist 8.9% and GLP-1R inv ag -32.9%.
For CCC(Oc1ccccc1)C(=O)Nc1ccccc1OCc1cc(=O)n2ccccc2n1 (centres undefined) the results were D3 ag 6.8 and GLP-1R inv ag 3.6%.
Screening COc1ccccc1N1CCN(C(=O)COc2cc(C)ccc2C)CC1 returned D3 antag inconclusive, D3 ag -8.9, GLP-1R agonist 0.4% and GLP-1R inv ag inconclusive.
Screening C/C(CC(=O)NCCN1CCOCC1)=N\NC(=O)c1ccncc1 returned D3 antag 0.2, D3 ag 3.7, GLP-1R agonist -1.3% and GLP-1R inv ag 3.3%.
For O=c1c2sccc2n(Cc2cc(=O)n3ccccc3n2)c(=O)n1-c1cc(F)ccc1F the results were D3 ag 7.4 and GLP-1R inv ag 25.5%.
`Cc1sc2nc(C)n(/N=C/c3ccccc3O)c(=O)c2c1C` gave D3 antag 41.0, D3 ag 35.0*, GLP-1R agonist -0.9% and GLP-1R inv ag 1.7%.
`COCCCNC(=S)N/N=C/c1ccc(O)cc1` gave D3 antag -29.4, D3 ag 8.2, GLP-1R agonist 3.0% and GLP-1R inv ag 16.9%.
For COc1cccc(NC(=O)c2cc(CN3CCOCC3)on2)c1 the results were D3 ag 7.0 and GLP-1R inv ag 3.1%.
For COc1cc(CN(C(=O)COc2ccc(Cl)cc2)c2ccccn2)cc(OC)c1OC the results were D3 ag -7.5 and GLP-1R inv ag -3.6%.
CCOC(=O)c1c(CC(C)C)csc1NC(C)=O was read as D3 antag 40.6, D3 ag -5.2, GLP-1R agonist 16.2% and GLP-1R inv ag inconclusive.

Screens from PubChem BioAssay.
